# Experimental data published in the supplement of paper PMC6555819.
# Key:
# Assay in all cases: PBM binding z-score (relative to random genomic background probes); higher = stronger binding; sequences stand for … in GC…GCGATTGACAGCGTAGAATGAAGG
# [1] = tested on: FXR:RXRa (NR concentration 270 nM, RXRa partner concentration 90 nM)
# Procedure, shortened: (§1)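 Ligand-free nuclear receptor dimers were bound for 1 h to custom Agilent 4×180K protein-binding microarrays. Detection used antibodies against each partner (one per run). Binding z-scores rest on regression-normalized fluorescence, with random background probes as the reference.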
# [2] = tested on: LXRa:RXRa (NR concentration 270 nM, RXRa partner concentration 90 nM)
# Procedure, shortened: as §1
# [3] = tested on: LXRa homodimer (NR concentration 270 nM)
# Procedure, shortened: as §1
# [4] = tested on: LXRb:RXRa (NR concentration 270 nM, RXRa partner concentration 90 nM)
# Procedure, shortened: as §1
# [5] = tested on: LXRb homodimer (NR concentration 270 nM)
# Procedure, shortened: as §1
# [6] = tested on: PPARa:RXRa (NR concentration 270 nM, RXRa partner concentration 90 nM)
# Procedure, shortened: as §1
# [7] = tested on: PPARg:RXRa (NR concentration 180 nM, RXRa partner concentration 90 nM)
# Procedure, shortened: as §1
# [8] = tested on: PPARg:RXRa 270nM:90nM, anti-RXR (NR concentration 270 nM, RXRa partner concentration 90 nM)
# Procedure, shortened: as §1
# [9] = tested on: PPARg:RXRa 30nM:10nM, anti-RXR (NR concentration 30 nM, RXRa partner concentration 10 nM)
# Procedure, shortened: as §1
# [10] = tested on: PPARg:RXRa 90nM:30nM, anti-RXR (NR concentration 90 nM, RXRa partner concentration 30 nM)
# Procedure, shortened: as §1
Sequence,PBM binding z-score [1],PBM binding z-score [2],PBM binding z-score [3],PBM binding z-score [4],PBM binding z-score [5],PBM binding z-score [6],PBM binding z-score [7],PBM binding z-score [8],PBM binding z-score [9],PBM binding z-score [10]
GCTATTAGTTGAAAGGGTAACCGAATGATTCTCG,-0.0135,0.398,0.254,0.557,-0.148,1.63,1.39,3.38,1.36,3.03
TCATATCGGTAAAAGGTGAAAGTCGGTGTGGTAA,1.65,1.77,0.323,1.52,0.181,4.23,6.69,6.91,6.64,7.74
CCTATTAGTTAACCATAAGGGCAACCGAAGCTCG,0.323,0.341,0.429,0.249,0.486,0.386,0.374,0.215,0.166,0.0193
CCTAGTTGGTCAGGAGGTTACACACCGGATATGA,0.491,0.633,0.538,1.02,0.258,1.5,1.14,1.4,0.448,1.07
ACTAGTTGGTCAGCTGAGATCACACACAATTCGG,-0.123,-0.166,-0.172,0.118,0.186,-0.138,0.977,0.171,0.202,0.195
AGTAAAAGTTCAGGACGAGGTAACGTAAAGCACG,3.83,3.28,1.42,1.75,0.493,2.63,1.81,2.14,0.671,1.29
ACTCACGGGTCAACGAGGTTATAGCACGCGTATA,6.65,4.67,0.969,4.03,0.564,5.34,4.39,4.55,1.72,3.08
TCTCGGAGTACACGAAGGTCAGAGCTTTCCAGAG,0.57,0.884,-0.152,1.09,-1.07,1.84,0.351,1.35,1.91,1.7
TTACCAAGGCGAGCTGAGGTCGTTGATCCAACTC,0.487,0.298,-0.362,0.482,-0.87,0.95,-0.35,0.0213,-0.31,0.219
ATCTCTAGGTACAGTTCAGTGAAAGATCGATAGA,0.629,0.639,0.57,0.6,1.26,0.51,0.382,0.647,0.518,0.644
ATCGAAGGGTCGAGGTGAGTATAGAGAAAGGGAA,1.41,1.24,0.0219,1.19,0.389,2.62,1.49,1.28,0.548,0.905
GGAACGAGGGCAAGTTAATAGCAGAGTTTGATGG,0.629,0.178,-0.0244,0.334,-0.49,1.53,1.14,0.86,0.37,0.378
GATACAGGGTCAGCTAGAGGCCAGAGTGTGGAAA,4.82,3.13,-0.348,2.53,-0.522,4.62,3.38,3.34,0.644,2.07
TGTCAAAGTTCAAAAGTAACGTAAGTATCCACAC,6.34,6.07,4.09,4.04,2.53,4.83,7.77,6.63,4.65,6.63
TCTCGGTGGACACGAAAGGTCAGAGCTCGACATC,2.46,3.58,2.21,3.1,-0.0844,3.69,1.16,2.93,2.55,2.78
ATATGTAGGTTGTCGGGTCATTCAGTTTGCGCAT,2.12,2.15,1.45,2.65,0.953,3.6,2.89,3.27,1.09,2.63
CGTCCAAGGTCAATGCTGGGTCAGTGAAAGCATT,6.49,4.95,0.942,3.75,0.628,5.14,3.82,4.53,1.09,3.07
ATAGAAAGGTCGAGGTGAGTATAGAGAAAGGGAA,4.25,3.22,0.369,2.75,0.952,4.36,3.26,3.43,1.67,2.2
CGAACTAGGTCAACCAGGACAGTGAATACATTGA,4.29,2.78,0.571,2.31,0.00788,4.98,8.21,6.58,4.17,5.96
GCTAGCAGGCCATTTGGGACACTCAATGACGGGC,-0.491,-0.668,-0.545,-1.16,-1.04,-0.523,0.681,-0.463,-0.719,-0.835
CGTCCAAGGGCATAGGAGGTCAGTGAAGACAGAT,3.02,5.05,1.32,2.56,-0.901,3.11,1.15,1.38,-0.000502,0.667
TCTATTAGTTGAAGGCCAACCGACGAGTCCGTTT,0.871,1.16,0.259,0.921,0.342,1.28,0.257,2.32,4.11,2.96
CTCGAAAGGTCGTGCTCAGGTGAGTAGACCAAAC,5.65,3.86,-0.195,3.08,0.0468,4.81,2.71,3.96,0.899,2.88
ACAGACAGGTGATGAAGGGAACTCAGGCTATCAT,-0.0225,-0.0438,-0.158,-0.298,-0.495,-0.115,0.754,0.00384,0.0362,-0.027
CCTGCTAGGTCATGGTCAGTTAATCTACAGTATG,3.84,2.66,0.0744,1.97,-0.163,3.48,2.31,2.88,0.868,2.13

Sequence,PBM binding z-score [1],PBM binding z-score [2],PBM binding z-score [3],PBM binding z-score [4],PBM binding z-score [5],PBM binding z-score [6],PBM binding z-score [7],PBM binding z-score [8],PBM binding z-score [9],PBM binding z-score [10]
AGTCAAAGTTCATCTAGGTAACCTAAGATATGCT,6.25,6.2,6.02,4.02,2,4.99,6.33,6.35,3.52,5.54
TCTTGTAGATCAAGCAGGTTAAGAAAGCCTGAGT,0.0308,0.414,-0.381,0.385,-0.415,0.741,-0.57,1.21,2.46,1.7
TTACCAAGGTGAAGGTCCTTGATCCCTCTGTAGA,0.794,0.644,-0.31,1.04,-0.95,1.87,1.33,2.39,0.878,2.03
ACAGACAGGTCAGTGAAGGTAACTCAGCTGGACG,2.55,1.83,-0.374,1.07,-0.266,2.47,1.18,1.05,-0.166,0.444
TCATATAGGTAAACGGTGAAAGTCGGTGTGGTAA,0.188,0.878,0.118,0.712,-0.229,2.17,2.41,4.15,4.43,4.57
CCAGACAGCTGAAAGGTAACTCAGTCTGGTACGC,-0.259,-0.27,-0.368,-0.00199,-0.748,0.193,0.377,-0.223,-0.581,-0.401
CCTACTGGGCCAAAAAGGTCATTGTTGCCGATAA,3.25,4.03,2.95,4.03,0.141,4.47,2.62,4.03,1.19,2.96
CGTCCAAGGTCAAAGGTCGGTGAAGAGATGACGG,7.72,5.78,1.27,5.08,0.738,7.01,9.09,7.29,6.65,7.6
AGAATGAGGTTATTAAGATCAGGGCATTGCGGTC,1.9,1.95,0.705,1.39,-0.0987,2.66,1.67,2.33,1,1.39
TCATATAGGTAAATGCTAGGTGAAACTCCGATCT,1,0.883,0.327,0.756,-0.00744,1.4,0.976,2.12,4.01,2.96
ATCGCAAGGTCGTGAGGTGAGTATACAGAAAGGC,2.59,1.9,-0.0908,1.6,-0.382,3.36,1.49,1.84,0.321,0.863
TCTTGTAGATCAAGGGTTAAGAAAGCCGAAGCCT,0.439,0.813,-0.616,0.958,-0.606,3.12,5.36,6.4,5.41,7.18
ATCTCTAGGTAACAAGTTAAGTGAAAGAGAGGAC,0.803,0.557,0.231,0.236,0.69,1.55,2.23,3.1,1.59,2.7
AATACAGGGTCATCGTAGGCCAGAGGACGCACAG,7.28,6.5,2.24,4.6,1.25,5.96,6.68,6.34,3.12,4.94
ATCGAAAGGTCGTGAGGTGAGTGTACAGAAAGGC,4.91,4.05,0.411,3.06,0.507,4.99,3.61,4.47,1.35,3.32
CCAGACAGGTGAAAGGTAACTAAGTCTGGTACGC,0.301,0.559,-0.431,0.84,-0.415,3.31,5.33,6.03,4.37,6.14
TAGCCTAGGTCATTCAGGGGACAGTATAGAAAGC,4.83,4.05,1.41,3.39,1.57,3.96,2.88,2.81,0.785,1.62
ATCTCTAGGTGAAGATAGTTCAGTGAATGCAAAT,0.203,1.02,0.126,0.441,0.00986,1.69,1.75,1.55,0.448,0.885
GGAACGAGGGCATTCTAGTTGATAGCATGGCGAT,1.44,1.08,-0.665,0.264,-0.166,1.21,0.871,0.642,-0.247,0.231
GCTAGTTGGTCAGTAAAAGGTCACACACCGGTCG,3.43,4.13,4.61,3.79,0.823,4.31,3.03,4.23,2.21,4.37
TCATATAGGTAAACAGGTGAGAGTCCGTAAGTTA,0.963,0.822,0.145,0.682,0.166,2.04,2.39,3.16,3.77,3.41
CCTTACGGGGCACTCCAGGTTATAGCATCGGAGT,0.717,5.05,0.548,1.13,-0.636,0.679,0.305,0.0783,-0.441,-0.274
CCGAGTAGATTATGGGGCATTCAGGCAACGGTGA,0.0957,-0.0855,-0.262,0.275,-0.645,0.18,0.487,0.839,0.0845,0.412
TCTATTAGTTGATAAGGGCAACCGAAACAGCGGA,0.612,0.486,0.203,0.463,0.396,0.736,0.322,1.86,3.81,2.97
